About 100 (0.17%) of roughly 58,000 compounds were called active. This is one part of a sample in which actives are shown more often than they occur. Rule as the data show it: active = inhibition above about 45%; inactive = the rest.
The molecules below were run against Procathepsin L (Homo sapiens) (UniProt P07711) (assay: blockers of CTSL protease activity – biochemical (AID 460;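 also: 0% = enzyme with no compound and 100% = no enzyme blank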)). Conditions: purified cathepsin L, fluorogenic substrate, fluorescence; stronger effect = higher value;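 tested at 10 µM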.
Sequence of Procathepsin L (Homo sapiens) (P07711 114-288 limits assumed): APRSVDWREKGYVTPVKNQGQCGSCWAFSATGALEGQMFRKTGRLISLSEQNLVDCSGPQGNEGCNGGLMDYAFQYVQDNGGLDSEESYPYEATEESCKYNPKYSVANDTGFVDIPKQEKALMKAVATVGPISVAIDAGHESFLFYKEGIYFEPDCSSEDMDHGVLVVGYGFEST
Sequence of Procathepsin L (Homo sapiens) (P07711 292-333 limits assumed): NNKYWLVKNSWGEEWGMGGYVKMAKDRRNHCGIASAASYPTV

inhibition, inactive:
COc1ccc(CCN=C2SCC(=O)N2C)cc1OC 11.7%
Cc1ccc(-n2nc3c(c2NC(=O)c2ccc4c(c2)OCO4)CSC3)c(C)c1 -0.76%
CCOC(=O)c1ccc(COC(=O)c2cc(=O)[nH]c3ccccc23)o1 2.07%
C=CCn1c(=N)n(CC(O)COc2ccc(OC)cc2)c2ccccc21 (stereo unspecified) 0.78%
COc1ccccc1CNC(=O)C1CCN(S(C)(=O)=O)CC1 2.28%
CC1(C)CC(=O)C(C=NCc2cccnc2)=C(O)C1 3%
Cc1c(C)c2cc3c4c(oc3c(C)c2oc1=O)CCCC4 2.98%
COC(=O)c1cc(OC)c(OC)cc1NC(=O)C1CCCO1 (stereo unspecified) 17.4%
CCOC(=O)c1cc2c(n(-c3ccc(C)cc3)c1=O)CCCC2=O -1.99%
COc1cc(-c2nn3c(-c4cccc(C)c4)nnc3s2)cc(OC)c1OC 0.7%
CSc1cccc(NC(=O)C2CCCN2S(=O)(=O)c2ccc3c(c2)CCC(=O)N3)c1 (stereo unspecified) 7.66%
Cc1ccc(C2(c3ccc(C)cc3)NC(=O)N(Cc3c(C)noc3C)C2=O)cc1 13.3%
c1ccc(-n2ncc3c2ncn2c(C4CCCCC4)nnc32)cc1 1.98%
Cc1ccc(S(=O)(=O)n2nc(OC(=O)C(C)(C)C)cc2N)cc1 9.62%
Cc1cc(NC(=O)c2cnn3cccnc23)n(-c2ccccc2)n1 1.38%
N#Cc1c2c(c(N3CCN(CCO)CC3)n3c1nc1ccccc13)CCCC2 10.1%
Cc1ccc(C2CC(c3cccc(Br)c3)n3nc(N)nc3N2)cc1 (stereo unspecified) 19.9%
CC(=O)Nc1nc(C)c(Cc2ccccc2)c(=O)[nH]1 -7.6%
O=C(CN1C(=O)CCC1=O)Nc1ccc(S(=O)(=O)N2CCOCC2)cc1 5.22%
CCOC(=O)c1c(C)nc(-c2ccccc2)nc1NC(=O)C(C)C 22.7%
CN1c2ccccc2-c2nc3ccccc3n2C1c1ccco1 (stereo unspecified) -450%
COc1ccccc1N1CCN(C(=O)c2cc(-c3ccc(Cl)c(Cl)c3)on2)CC1 1.59%
Cc1cc(Cl)c(S(=O)(=O)NCCC(=O)O)cc1OCC(N)=O 4.48%
Cc1noc(C)c1C(=O)NC(C)c1ccc2c(c1)OCO2 (stereo unspecified) 19.1%
OC(COc1cccc2ccccc12)CN1CCN(c2ccccn2)CC1 (stereo unspecified) 7.74%
CCCc1cc(=O)[nH]c(SCC(=O)OCc2ccccc2)n1 -7.39%
